Cruzain noTriton = inhibitors of Trypanosoma cruzi cruzain without detergent. P25779. AID 1476. Potency, µM, for the others: max response, negative = inhibition, most hits filed as inhibitors. 2.3% of 200,000 active. purified cruzain, Z-FR-AMC fluorescence, no detergent;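 note: plate controls were enzyme without inhibitor for no effect and buffer without enzyme for full effect; nearly all actives have a fitted effect of over 40% in size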
Target sequence (P25779 123-467 limits assumed): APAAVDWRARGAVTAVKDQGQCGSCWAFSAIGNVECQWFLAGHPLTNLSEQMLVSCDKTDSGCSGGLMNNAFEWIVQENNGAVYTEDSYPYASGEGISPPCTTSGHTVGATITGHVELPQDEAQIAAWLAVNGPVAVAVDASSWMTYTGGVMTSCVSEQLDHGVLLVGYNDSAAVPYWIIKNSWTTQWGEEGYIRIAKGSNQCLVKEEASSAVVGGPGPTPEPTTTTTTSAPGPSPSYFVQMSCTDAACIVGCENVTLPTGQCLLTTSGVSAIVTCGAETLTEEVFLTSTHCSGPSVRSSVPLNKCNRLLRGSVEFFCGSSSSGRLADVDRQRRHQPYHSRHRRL
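Purified cruzain at 1.5 nM, pre-incubated 15 min with compound at room temperature in 100 mM sodium acetate pH 5.5, 5 mM DTT, 0.00005% Triton X-100. Reaction started with 2 uM Z-FR-AMC; AMC fluorescence increase over 60 s gives rate.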
Cruzain Triton = blocks cruzain activity in presence of Triton detergent | P25779 | purified cruzain, Z-FR-AMC fluorescence, 0.01% Triton | Potency, µM, for the others: max response, negative = inhibition, usual class: inhibitors | 0.43% of 200,000 active | AID 1478;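 note: plate controls were neutral wells for no effect and buffer without enzyme for full effect; nearly all actives have a fitted effect of over 40% in size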
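15 min RT preincubation of 1.5 nM cruzain with compound, then 2 uM Z-FR-AMC added; kinetic AMC fluorescence, 60 s delta. Triton X-100 0.01%, pH 5.5.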
An asterisk follows results filed as active; ? = inconclusive; . = not tested or not shown; ! = not active in a repeat. Sampled rows, rich in hits. Any-hit rate of the full collection: about 2.4%. Calls come from the whole dose curve; as a rule, active = well fitted curve in the direction sought with a large enough effect; inconclusive = small, poorly fitted or top-dose-only effect, or another doubt; inactive = no such curve, though single readings can be large; an effect the other way counts as inactive or inconclusive. Potency is the fitted concentration of half-maximal effect.

SMILES | Cruzain noTriton | Cruzain Triton
O=c1cc(-c2ccccc2Cl)oc2cc(O)cc(O)c12 | -5% | -10%
Nc1cccc(C2=Nc3cccc4cccc(c34)N2)c1 | 7.9µM* | -3%
CCOC(=O)c1c(NC(=O)COc2ccccc2Br)sc2c1CCCCC2 | 2% | -6%
Cc1ccc(C(=O)Nc2ncc(Cc3ccccc3)s2)o1 | -6% | -2%
CCc1nnc2c3ccccc3nc(N3CCN(c4cc(C)ccc4C)CC3)n12 | 5% | -2%
Cc1ccc(/C=C(\NC(=O)c2ccccc2)C(=O)NC(Cc2ccccc2)C(=O)O)cc1 (stereo not drawn) | -1% | -3%
Cc1nn(Cc2ccc(Cl)cc2)c(C)c1NC(=O)CSc1nc2c(c(C(F)(F)F)n1)CCc1ccccc1-2 | ? | 4%
Cc1cccc(-c2nc(SCCCOc3ccc(Cl)c(C)c3)n3[nH]c(=O)cc3n2)c1 | -9% | 3%
CNC(=O)c1ccccc1 | 8% | 2%
CCCCOCCCNc1ncnc2c1[nH]c1ccccc12 | -29% | ?
CC(=O)Nc1ccc(N2N=C(C)C(N=Nc3ccccc3)C2=O)cc1 (stereo not drawn) | ? | -5%
Cc1nn(-c2ccccn2)c2c1C(c1c(F)cccc1Cl)C1=C(N2)c2ccccc2C1=O (stereo not drawn) | 25µM* | -6%
O=C(Nc1ccc(Cl)c(C(F)(F)F)c1)C(Cc1ccccc1)NS(=O)(=O)c1ccc(Br)s1 (stereo not drawn) | 4µM* | 0%
COc1cc2c(cc1NC(=S)NC(=O)/C=C/c1ccc(OC)c(OC)c1)oc1ccccc12 | -25% | -3%
Cc1cccc(NC(=S)N/N=C/c2cccc([N+](=O)[O-])c2)c1 | 1% | -14%
COc1cc(C2C(C#N)=C(N)Oc3c2ccc2ccccc32)ccc1OCC(=O)Nc1ccccc1C (stereo not drawn) | 13µM* | 1%
CCOc1ccc(CN2C(=O)c3ccccc3Sc3ccc(C(=O)NCc4ccco4)cc32)cc1 | 32µM* | -4%
O=C(CCN1C(=O)/C(=C/c2ccc3c(c2)OCO3)SC1=S)Nc1ccccc1 | 7.9µM* | -5%
O=C(c1ccc2c(c1)OCO2)c1cn(Cc2ccc(Cl)cc2)c2ccc(F)cc2c1=O | 25µM* | -3%
CCCCCn1cc2c(c1-c1ccc(Cl)cc1)c(=O)n(C)c(=O)n2C | -2% | -1%
Clc1ccc(-c2nnc3sc(-c4ccc(Br)o4)nn23)c(Cl)c1 | 20µM* | -1%
CS(=O)(=O)N1CCC2(CC1)CN(Cc1ccc(C#N)cc1)C2 | -3% | 2%
CCCc1nnc2n1N=C(c1ccc(-c3cc(Cl)ccc3Cl)o1)CS2 | 16µM* | -3%
Cc1cc(C)cc(N2CCn3c2nc2c3c(=O)n(Cc3c(F)cccc3Cl)c(=O)n2C)c1 | 3% | -1%
COc1ccc(N2CC(NC(=O)/C=C\c3ccc4c(c3)OCO4)CC2=O)cc1OC (stereo not drawn) | ? | -10%
SMILES | Cruzain noTriton | Cruzain Triton
Cc1cc(OCC(=O)Nc2sc3c(c2C(N)=O)CCCC3)ccc1C(C)C | 1% | -20%
O=C(O)C1Cc2c([nH]c3ccccc23)C(c2coc3ccccc3c2=O)N1 (stereo not drawn) | -11% | 1%
CCOc1ccc(C(=O)N2CCC(c3nc4ccccc4o3)CC2)cc1 | -12% | -3%
N#C[C@H]1[C@H](c2ccccc2)[C@](C#N)(C(=O)c2ccccc2)[C@@H]2C=Cc3ccccc3N21 | 25µM* | -4%
COc1cccc(NC(=O)C(Sc2nnc3ccccn23)c2ccccc2)c1 (stereo not drawn) | -5% | -3%
CCN(C(=O)COC(=O)CNC(=O)c1ccc(C)c(C)c1)C1CCS(=O)(=O)C1 (stereo not drawn) | 16µM* | 25µM*
COc1ccc(-c2nnc(SCC(=O)Nc3cc(OC)ccc3OC)nc2-c2ccc(OC)cc2)cc1 | ? | -9%
Cc1ccc(C2c3[nH]c4ccccc4c3CCN2C(=O)Nc2ccc(C)c(C)c2)cc1 (stereo not drawn) | ? | 1%
COc1ccc(-c2nc(CCNC(=O)c3cccs3)cs2)cc1OC | -15% | -7%
CCOC(=O)c1cc(-c2ccccc2)sc1NC(=O)CCN1C(=O)c2ccccc2C1=O | ? | -16%
O=C(CN1CCN(Cc2ccccc2Cl)C1=O)NCc1ccccc1Cl | -4% | -6%
O=C(Nc1ccc(N2CCCCC2)cc1)c1ccc(F)cc1 | 25µM* | 4%
CCN(CC)c1ccc(S(=O)(=O)Nc2cc(Cl)ccc2Cl)cc1NC(=S)NC(=O)C1CCCC1 | 32µM* | -2%
Cc1ccc2sc(NNC(=O)c3cc(-c4cccs4)nc4ccccc34)nc2c1C | 10µM* | 0%
NC(CO)(CO)CO | -8% | -3%
COc1ccc(C(C)=O)cc1CSc1nc2ccccc2c(=O)n1-c1ccccc1 | -20% | -10%
CCC(CC)C(=O)Nc1ccc(S(=O)(=O)N2CCC(c3nc4ccccc4s3)CC2)cc1 | 1% | -3%
Cn1c(=O)n(CC(=O)O)c(=O)c2c1nc1n2CCCN1c1ccc(Cl)cc1 | -1% | 0%
O=C(Nc1nc(-c2ccccc2)cs1)C1CCCCN1S(=O)(=O)c1ccc(Cl)cc1 (stereo not drawn) | ? | -3%
O=C(Nc1ccc(NC(=S)NC(=O)c2cccs2)cc1)c1ccccc1 | 14% | -4%
CCOc1cccc(CC(=O)N2CCc3c([nH]c4ccccc34)C2c2ccc(SC)cc2)c1OCC (stereo not drawn) | 15% | 2%
CCOc1ccc(NC(=O)CSc2nc(-c3ccccc3)c3cc(OCC)ccc3n2)cc1 | -7% | 3%
CCCCc1oc2ccccc2c1C(=O)c1cc(I)c(OCCN(CC)CC)c(I)c1 | . | 13µM*!
Cc1ccc(NS(=O)(=O)c2ccc3c(c2)C(=O)c2ccccc2C3=O)c(C)c1 | -1% | -4%
CCc1c(-c2ccccc2)nc2ccccc2c1C(=O)NCCc1ccccc1 | 5% | 0%
SMILES | Cruzain noTriton | Cruzain Triton
O=C(c1ccc2nc(-c3ccco3)c(-c3ccco3)nc2c1)N1CCC2(CC1)OCCO2 | ? | 25µM*
CCOc1ccccc1NC(=O)C(OC(=O)c1ccccc1NS(=O)(=O)c1cccs1)c1ccccc1 (stereo not drawn) | ? | -2%
Cc1ccc(-n2c(SCc3ccccc3)nc3c([nH]c4ccccc43)c2=O)cc1 | 10% | -3%
Cc1nc2nc(SCc3ccc(F)cc3Cl)nn2c(C)c1Cc1ccccc1 | -2% | 1%
COc1cc2ccccc2cc1C(=O)Nc1ccc(Cl)c(-c2nc3ccccc3o2)c1 | 3.2µM* | -2%
CC(=O)Nc1ccc(C2=NN(Cc3nnc(-c4ccccc4)o3)C(=O)SC2)cc1 | ? | -8%
Cc1nc2ccc3nc(NC(=O)c4ccc5c(c4)OCCO5)sc3c2s1 | -5% | 3%
O=C1C2CCCN2c2ccc(S(=O)(=O)N3CCOCC3)cc2N1Cc1cccc(C(F)(F)F)c1 (stereo not drawn) | 8% | -4%
CCc1cccc(C)c1NC(=O)COC(=O)c1c2c(nc3ccccc13)/C(=C\c1cccs1)CCC2 | 7.9µM* | 0%
N#Cc1c(Cl)nc(Cl)c2c1CCN(Cc1ccccc1)C2 | -22% | -9%
CC1CCc2sc(NC(=S)NC(=O)c3ccccc3)c(C#N)c2C1 (stereo not drawn) | 25µM* | -6%
CC1(C)CCC[C@@](C)([C@H]2CC[C@]3(C)[C@@H]2[C@H](O)C[C@@H]2[C@@]4(C)CC[C@H](O)C(C)(C)[C@@H]4[C@@H](O)C[C@]23C)O1 | ? | -2%
COC(=O)c1cc(=O)n(Cc2ccc3c(c2)OCO3)c(=Nc2ccc(F)c(Cl)c2)s1 | 20µM* | -2%
CCOc1cc(/C=N\NC(=O)Cn2nc([N+](=O)[O-])cc2C)ccc1OCc1cccc2ccccc12 | 13µM* | -1%
CCOc1ccc(NC(=O)C2CC(=O)NC(=Nc3ccc(Cl)c(Cl)c3)S2)cc1 (stereo not drawn) | 10µM* | ?
